The values that follow come from PubChem BioAssay AID1851 (National Center for Advancing Translational Sciences (NCATS), 2009).

Several values for one entry are separate records, joined by “and”; a condition that tells them apart may be missing. Equal values may be shown once. Hit rate of the full screen: of about 16,000 compounds, about 4,000 (25%) were called active. Roughly 26% stayed inconclusive and do not appear here. The list is a sample of the results. Values without a mark were called inactive. Calls follow the shape of the dose curve; as a rule, active = well fitted curve in the direction sought with a large enough effect; inconclusive = small, poorly fitted or top-dose-only effect, or effect the other way; inactive = no such curve, though single readings can be large or run the other way.
% is scaled to controls: 0 for no effect and ±100 for the full control effect.

In the experiment the target is Cytochrome P450 2C9 (Homo sapiens) (UniProt P11712). Description: Cytochrome panel assay with activity outcomes. The conditions noted are these: recombinant CYP, pro-luciferin dealkylation, luminescence, p450-cyp2c9; series mostly up to 57.1 µM.
Cytochrome P450 2C9 (Homo sapiens), sequence (P11712 whole entry, looked up): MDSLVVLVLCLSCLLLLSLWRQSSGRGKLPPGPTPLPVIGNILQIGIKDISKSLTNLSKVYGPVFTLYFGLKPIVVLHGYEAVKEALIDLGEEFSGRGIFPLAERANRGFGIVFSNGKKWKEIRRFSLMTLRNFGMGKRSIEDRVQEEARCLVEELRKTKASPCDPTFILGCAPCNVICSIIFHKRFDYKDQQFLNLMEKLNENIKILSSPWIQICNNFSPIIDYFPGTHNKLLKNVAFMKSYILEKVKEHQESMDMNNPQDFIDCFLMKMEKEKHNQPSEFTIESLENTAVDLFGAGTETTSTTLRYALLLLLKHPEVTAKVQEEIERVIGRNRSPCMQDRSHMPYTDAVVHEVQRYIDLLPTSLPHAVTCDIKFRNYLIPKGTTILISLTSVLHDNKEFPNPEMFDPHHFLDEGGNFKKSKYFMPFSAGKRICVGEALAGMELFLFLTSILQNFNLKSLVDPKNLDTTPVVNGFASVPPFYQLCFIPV
On to `CCN1C(=O)[C@H]2[C@@H]3[C@H](O)[C@H](O)CC(=O)[C@H]3CC[C@H]2C1=O`, for which the activity, negative = inhibition was 17.2% [at 11.4 µM] and 0.779% [at 11.4 µM].
What is called AC50 is the concentration giving half of the maximal activity seen. With `O=C(OC(C(=O)NC1CCCC1)c1ccncc1)C1=Cc2ccccc2OC1` (stereo not given), the AC50 was 2.82 µM (active).
Consider `CCOc1ccc(Cl)cc1CNCCNCC(C)O` (stereo not given), for which the AC50 entry is “inactive”.
In the case of `C=C(C)c1cccc(C(C)(C)NC(=O)Nc2cc(C)ccc2OC)c1`, the AC50 is 10 µM (active).
Still for that read-out and setting: the value for `Cc1ccccc1NC(=O)OCc1cn(-c2ccc(Cl)cc2)nn1` was “inactive”; that for `CCOc1ccc(C(=O)Nc2cnn(Cc3ccc(Cl)c(Cl)c3)c2)cc1` was 17.8 µM (active).
With `CCOC(=O)N1CCC(NC(=O)CSCc2cnn(-c3ccccc3)c2-n2cccc2)CC1`, the AC50 was 4.47 µM (active).
For `C[C@@H](C[C@H](N)C(=O)O)C(=O)O`, the activity, negative = inhibition is 0.375% [at 11.4 µM].
Regarding `N[C@H](C(=O)O)c1ccc(C(=O)O)cc1`, the AC50 entry was “inactive”.
Turning to `COc1ccccc1N1CCN(c2nc(-c3ccccc3)cc(C(F)(F)F)n2)CC1`, the AC50 is 5.62 µM (active).
As for `CCOC(=O)c1c(NC(=S)Nc2ccccc2)sc2c1CCN(CCc1ccccc1)C2`, the AC50 is 0.282 µM (active).
Consider `CCN(CCO)Cc1csc2cccc(Br)c12`, for which the AC50 entry is “inactive”.
As for `COc1ccccc1N1CCN(C(=O)/C=C/c2ccc3c(c2)OCO3)CC1`, the AC50 was 14.1 µM (active).
As for `Cc1cc([N+](=O)[O-])ccc1NCc1ccccc1`, the half-maximal activity concentration (AC50) was 3.55 µM (active).
Take `Nc1nc2c(nc(Br)n2[C@@H]2O[C@H]3COP(=O)(O)O[C@@H]3[C@H]2O)c(=O)[nH]1`: the AC50 entry was “inactive”.
For the molecule `CO[C@H]1COC(=O)C/C=C\[C@H](C)COC(=O)[C@@H](C)NC(=O)C/C=C\[C@@H]1C`, the activity, negative = inhibition was -24.8% [at 11.4 µM].
Regarding `Nc1nc(=O)c2[nH]cnc2n1O`, the activity, negative = inhibition is -5.05% [at 11.4 µM].
As to `CNc1nc(-c2ccoc2)nc2ccccc12`, the activity, negative = inhibition was 13% [at 2.29 µM].
As to `COc1cc(/C=C\c2ccc(OC)cc2OC)cc(OC)c1`, the AC50 entry was “inactive”.
Regarding `NC(=NCc1ccc(Cl)c(Cl)c1)NC(=O)c1nc(Cl)c(N)nc1N`, the AC50 entry was “inactive”.
Still for that read-out and setting: the value for `COC(=O)C1CCC(C)(C(=O)Nc2ccccc2)C1(C)C` (stereo not given) was 7.94 µM (active).
Turning to `O=C(O)CCSC1=NCCN1`, the activity, negative = inhibition was 2.01% [at 11.4 µM].
As to `O=C(/C=C\c1ccc(O)c(O)c1)O[C@@H](Cc1ccc(O)c(O)c1)C(=O)O`, the AC50 result was “inactive”.
With `CCc1cc2c(nc1CC)CCN(CC/C(C)=N/O[C@@H](C)c1cn([C@@H]3COC[C@@H]3O)nn1)C2`, the activity, negative = inhibition is 18.9% [at 11.4 µM].
Turning to `CCc1ccc(NC(=S)N2CCN(c3cccc(C(F)(F)F)c3)CC2)cc1`, the AC50 result is “inactive”.
On the same count and under the same terms, the value for `C[N+]1(C)CCC(=C(c2ccccc2)c2ccccc2)CC1` was “inactive”.
For `Cc1ccccc1-c1nc(NC2CCNCC2)c2ccccc2n1`, the activity, negative = inhibition was 10.8% [at 2.29 µM].
With `Cc1ccccc1-c1cc(NCc2ccccc2)ncn1`, the activity, negative = inhibition was -15.2% [at 2.29 µM].
With `Cc1cccc(NC(=S)Nc2ccc(Br)cc2)c1`, the AC50 entry was “inactive”.
As for `C[C@@H](O)[C@H]1C(=O)N2C(C(=O)O)=C(S[C@@H]3CN[C@H](C(=O)N(C)C)C3)[C@H](C)[C@H]12`, the AC50 entry was “inactive”.
Consider `Cc1cccc[n+]1CC(=O)Nc1ccc([N+](=O)[O-])cc1Cl`, for which the AC50 entry was “inactive”.
Take `O=C(Nc1ccccc1)/C(=C\c1ccncc1)NC(=O)c1ccccc1`: the AC50 was 0.2 µM (active).
Turning to `CCCn1nnnc1NC(=O)COc1ccc(Cl)cc1C`, the AC50 is 10 µM (active).
With `Cc1ccc(C(=O)/C=C2\NCC(C)NC2=O)cc1` (stereo not given), the AC50 result was “inactive”.
Regarding `CCCN(CCC)S(=O)(=O)c1ccc(C(=O)O)cc1`, the AC50 result is “inactive”.
With `CSc1nc2c(c(=O)[nH]1)C(c1ccncc1)C(C(=O)OC(C)C)=C(C)N2` (stereo not given), the AC50 is 7.94 µM (active).
`FC(F)(F)c1ccccc1-c1cc(NCCN2CCOCC2)ncn1`: the activity, negative = inhibition was 26.8% [at 2.29 µM].
Turning to `CCCNC(=O)OC[C@@H]1O[C@H](CCO/N=C(\C)CCN2CCCc3nc(C)c(C)cc32)C=C[C@@H]1Oc1ccc(OC)cc1`, the activity, negative = inhibition is -26.6% [at 11.4 µM].
Consider `Oc1cccc(-c2nc3c4c(ncn3n2)-c2ccccc2CC42CCCC2)c1`, for which the AC50 was 7.08 µM (active).
For the molecule `CC(C)c1nnc(NC(=O)c2sc3ccccc3c2Cl)s1`, the AC50 is 12.6 µM (active).
Still for that read-out and setting: the value for `CCOC(=O)c1ccccc1Oc1c(F)c(F)nc(NCCO)c1F` was 6.31 µM (active); that for `FC(F)(F)c1cc(CN2CCC3(CCNCC3)CC2)cc(C(F)(F)F)c1` was “inactive”.
For the molecule `C#CCCCO/N=C1/C[C@@H](O)[C@@H](O)[C@@H]2[C@@H]3C(=O)N(CC)C(=O)[C@H]3CC[C@@H]12`, the activity, negative = inhibition was 0.179% [at 11.4 µM].
On to `CN(C)c1nc(-c2ccoc2)nc2ccccc12`, for which the activity, negative = inhibition was 21.3% [at 2.29 µM].
On to `CC(C)OC(=O)C(C#N)c1nc2ccccc2nc1N1CCN(Cc2ccccc2)CC1` (stereo not given), for which the AC50 is 2.82 µM (active).
Consider `O=C(O)COc1ccc(OCCNC[C@@H](O)COc2ccccc2)cc1`, for which the AC50 entry is “inactive”.
As for `CC(=O)OCC(=O)[C@@]1(O)CC[C@@H]2[C@H]3CCC4=CC(=O)C=C[C@]4(C)[C@]3(F)[C@@H](O)C[C@@]21C`, the AC50 result is “inactive”.
In the case of `C#C[C@@]1(OC(C)=O)CC[C@@H]2[C@@H]3CCC4=C[C@@H](OC(C)=O)CC[C@H]4[C@H]3CC[C@]21C`, the concentration at half-maximal activity (AC50) was 15.8 µM (active).
As for `Cn1cccc1C(=O)N1CCC2(CCCN(Cc3ccc(C#N)cc3)C2)CC1`, the AC50 result is “inactive”.
For the molecule `Cc1cc(N)n(-c2ccccc2)n1`, the AC50 result is “inactive”.
As for `CC(C)[C@H]1C(=O)C(C(N)=O)=C(O)[C@]2(O)C(=O)C3=C(O)c4c(O)ccc(N(C)C)c4C[C@H]3C[C@@H]12`, the AC50 result is “inactive”.
The same measure, in the same setting: the figure for `COC(=O)c1ccc(NC(=O)c2ccccc2NS(=O)(=O)c2ccccc2)cc1` is 0.2 µM (active); for `CC1(C)CCC(NC(=O)[C@H](N)CCC(=O)O)CC1` it is “inactive”.
On to `COc1ccc(CONS(=O)(=O)c2ccc(NC(C)=O)cc2)cc1Cl`, for which the AC50 was 12.6 µM (active).
For `COCCNC(=O)CCCCCn1c(=S)[nH]c2ccccc2c1=O`, the AC50 result was “inactive”.
Turning to `Oc1ccc(Cc2cc(Cl)cc(Cl)c2O)cc1Cl`, the AC50 is 0.2 µM (active).
On to `Cc1nnc(S(=O)(=O)c2ccc(N=Nc3c(N)nc(N)nc3N)cc2)s1`, for which the activity, negative = inhibition is -2.75% [at 11.4 µM].
Regarding `COC(=O)[C@H](C)NC(=O)C/C=C\[C@@H](C)[C@H]1C=C[C@H](O)[C@@H](CO)O1`, the activity, negative = inhibition is -20.2% [at 11.4 µM].
`O=C1CCCC=C1[C@@H](O)CCOC(c1ccccc1)(c1ccccc1)c1ccccc1`: the AC50 is 0.794 µM (active).
As to `Cc1cnc(CNc2ccnc(-c3cccc(NS(C)(=O)=O)c3)n2)cn1`, the activity, negative = inhibition was 16.8% [at 2.29 µM].
Regarding `CS(=O)(=O)c1nc2ccccc2n1Cc1ccccc1`, the AC50 result was “inactive”.
With `O=C(NC(=S)N(Cc1ccccc1)Cc1ccccc1)c1ccccc1F`, the AC50 is 0.891 µM (active).
Turning to `O=c1c(-c2ccc(Cl)cc2)nc2cncnc2n1Cc1ccccc1Cl`, the AC50 result is “inactive”.
In the case of `COc1cccc([C@@H]2Oc3ccc(OC)cc3/C(=N/O[C@@H](C)CN3CCCCc4nc(C)c(C)cc43)[C@@H]2O)c1`, the AC50 was 1.58 µM (active).
Regarding `CN1CCN(C2=Cc3ccccc3Oc3ccc(Cl)cc32)CC1`, the AC50 entry was “inactive”.
For the molecule `CCOC(=O)CSC1=C(C#N)C(c2sccc2C)CC(=O)N1` (stereo not given), the AC50 is 12.6 µM (active).
`CN1CCN(c2ncnc3ccc(-c4ccc5c(c4)OCO5)cc23)CC1`: the activity, negative = inhibition was 14.7% [at 2.29 µM].
As for `COC(=O)C(C(=O)OC)C(C[N+](=O)[O-])c1ccc(OC)c(OC)c1` (stereo not given), the AC50 result is “inactive”.
Regarding `Cn1c(N)c(N=Nc2ccc(S(N)(=O)=O)cc2)c(=O)n(C)c1=O`, the activity, negative = inhibition was 5.29% [at 11.4 µM].
On the same count and under the same terms, the figure for `COCCNc1ncnc2ccc(-c3ccccc3CN(C)C)cc12` is 25.7% [at 2.29 µM].
With `Oc1c(Cl)cc(C(c2cc(Cl)c(O)c(Cl)c2)C(c2cc(Cl)c(O)c(Cl)c2)c2cc(Cl)c(O)c(Cl)c2)cc1Cl`, the AC50 is 0.1 µM (active).
On the same count and under the same terms, the figure for `CS(=O)(=O)N1CCN(c2ccc([N+](=O)[O-])c(NCc3ccccc3)c2)CC1` is 12.6 µM (active); for `OC[C@H]1NC[C@H](O)[C@@H](O)[C@H]1O` it is “inactive”; for `O=C1c2ccccc2C(=O)c2c1ccc(C(=O)O)c2-c1ccc2ccccc2c1` it is 1.58 µM (active).
Regarding `O=C(c1cnccn1)N1CCC2(CCN(Cc3nccs3)CC2)CC1`, the AC50 result was “inactive”.
For `Cc1nnc(SCC2=C(C(=O)O)N3C(=O)[C@@H](NC(=O)Cn4cnnn4)[C@@H]3SC2)s1`, the AC50 result is “inactive”.
In the case of `COc1cccc(/C=N/NC(=O)c2cc(-c3cccn3C)n[nH]2)c1`, the AC50 result was “inactive”.
As to `CCOC(=O)c1cn(-c2nc(-c3ccc(Cl)cc3)cs2)c2c(F)c(N3CC(C)OC(C)C3)c(F)cc2c1=O` (stereo not given), the AC50 result is “inactive”.
Same read-out and setting: the entry for `OCCN1CCN(C(=S)c2ccc(Br)cc2)CC1` is “inactive”; for `Cc1cccc(N(CC(=O)NC2CCCC2)C(=O)c2cc3cc4cccc(C)c4nc3s2)c1C` it is 0.794 µM (active).
